NTMT1 inh – inhibitors of human N-terminal methyltransferase NTMT1 | NTMT1 MTase-Glo SAH luminescence, purified enzyme | Potency, µM (highest dose often 114 µM), for the others: top-dose activity change, negative = inhibition, hits mostly inhibitors | 59,000 tested, 2.5% active | AID 1645870;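 also: potency is read from the fitted curve at half-maximal effect; plate controls were DMSO vehicle for no effect and no enzyme for full effect; nearly all actives have a fitted effect of over 65% in size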
Target sequence (Q9BV86 whole entry, looked up): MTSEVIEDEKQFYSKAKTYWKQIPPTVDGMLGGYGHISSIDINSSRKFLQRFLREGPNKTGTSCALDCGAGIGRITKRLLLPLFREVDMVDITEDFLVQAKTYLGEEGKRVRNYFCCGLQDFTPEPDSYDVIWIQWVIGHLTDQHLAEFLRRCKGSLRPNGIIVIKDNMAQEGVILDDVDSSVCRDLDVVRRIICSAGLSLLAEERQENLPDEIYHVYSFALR
HTT-AS promoter – activates huntingtin-antisense promoter activity. HEK293 HTT-AS promoter firefly luciferase reporter, 24 h; response scale: percent change from vehicle, -100% = no light. Potency, µM (top dose mostly 57.5 µM), inactives show at the highest dose activity change, positive = activation, actives largely listed as activators. 48,000 tested, 0.24% active. AID 1508624; also: potency is read from the fitted curve at half-maximal effect; nearly all actives have a fitted effect of over 55% in size
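HEK293 cells carrying firefly luciferase reporters were seeded at 2,500 per well in Opti-MEM and cultured for 24 h. They were then treated with compounds at up to 57.5 uM final for 24 h at 37 degrees C before Dual-Glo luminescence readout.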
HTT promoter inh – inhibitors of huntingtin promoter activity | 48,000 tested, 0.93% active | HEK293 HTT promoter firefly luciferase reporter, 24 h | Potency, µM (highest dose often 57.5 µM), for the others: at the top dose activity change, negative = inhibition, actives largely listed as inhibitors; also: potency is read from the fitted curve at half-maximal effect; nearly all actives have a fitted effect of over 50% in size
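Luminescence was read after Dual-Glo reagent and a 10 min room-temperature incubation. Values were normalized to vehicle (0% activity) and zero RLU (-100% activity). Reporter HEK293 cells had been exposed to compounds (up to 57.5 uM final) for 24 h.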
Sfp qHTS opt – inhibitors of Bacillus subtilis Sfp PPTase, optimization followup | purified Sfp PPTase enzyme activity, qHTS | 230 tested, 78% active | Potency, µM (titrated, usually from 114 µM), inactives show at the highest dose activity change, negative = inhibition, actives largely listed as inhibitors | shares compounds with NTMT1 inh
HM489 growth – reduces growth of B. subtilis HM489 strain. shares compounds with NTMT1 inh. B. subtilis HM489 (acpS-) growth, BacTiter-Glo, 5 h. Potency, µM (series often up to 114 µM), without a hit: at the top dose activity change, negative = inhibition, hits mostly inhibitors. 220 tested, 50% active. AID 540353
Sfp PPTase gel – Sfp PPTase inhibition, gel-based detection. shares compounds with NTMT1 inh. purified Sfp PPTase, gel-based product detection. Potency, µM (doses to about 250 µM), inactives show at the highest dose activity change, negative = inhibition, usual class: inhibitors. 220 tested, 54% active. AID 540355
Sfp SAR2 – inhibitors of Bacillus subtilis Sfp PPTase, SAR round 2; shares compounds with NTMT1 inh; Potency, µM (series often up to 57.1 µM), without a hit: at the highest dose activity change, negative = inhibition, actives largely listed as inhibitors; 230 tested, 87% active; purified Sfp enzyme, PPTase activity, qHTS; AID 602370
USP2a K63 – USP2a inhibition confirmed on K63 diubiquitin | USP2 cleavage of DiUb K63-3IQF, fluorescence kinetic | shares compounds with NTMT1 inh | Potency, µM (top dose mostly 57.5 µM), inactives show top-dose activity change, negative = inhibition, actives largely listed as inhibitors | 30 tested, 80% active | AID 652172
Casp6 inh – inhibits human caspase-6 in USP2a selectivity assay; shares compounds with NTMT1 inh; Caspase 6 enzyme, Caspase-Glo 6 luminescence; activity change, negative = inhibition, % at 46.1 µM; 30 tested, under 10 active; AID 652277
HSD17B4 inh – HSD17B4 (human) inhibition, HPGD counter-screen | shares compounds with NTMT1 inh | purified HSD17B4, estradiol/NAD+, NADH fluorescence | Potency, µM (doses to about 57.1 µM), for the others: at the highest dose activity change, negative = inhibition, hits mostly inhibitors | 230 tested, 10% active
ALDH1A1 inh – ALDH1A1 (human) inhibition, HPGD counter-screen; shares compounds with NTMT1 inh; recombinant ALDH1A1, NADH fluorescence, propionaldehyde/NAD+; Potency, µM (top dose mostly 57.1 µM), for the others: top-dose activity change, negative = inhibition, actives largely listed as inhibitors; 230 tested, 93% active
NNMT counter – human NNMT inhibition, NTMT1 counter-screen | shares compounds with NTMT1 inh | 120 tested, 10% active | NNMT MTase-Glo luminescence, SAH detection | Potency, µM (titrated, usually from 57.1 µM), inactives show at the highest dose activity, negative = inhibition, actives largely listed as inhibitors
Target sequence (P40261 whole entry, looked up): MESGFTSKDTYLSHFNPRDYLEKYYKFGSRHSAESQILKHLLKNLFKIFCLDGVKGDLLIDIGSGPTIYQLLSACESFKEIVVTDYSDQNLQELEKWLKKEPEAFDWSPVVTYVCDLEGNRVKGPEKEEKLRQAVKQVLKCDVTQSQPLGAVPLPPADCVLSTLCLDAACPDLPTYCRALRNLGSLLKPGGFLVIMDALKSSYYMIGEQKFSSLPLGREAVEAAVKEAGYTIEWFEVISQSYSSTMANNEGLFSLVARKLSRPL
Starred values were filed as active, the others as inactive; ? = inconclusive; / = no result given; [ ] = another dose, or the depositor's remark. The full list was thinned out, with hits kept by preference. Calls follow the shape of the dose curve; as a rule, active = well fitted curve in the direction sought with a large enough effect; inconclusive = small, poorly fitted or top-dose-only effect, or another doubt; inactive = no such curve, though single readings can be large; an effect the other way counts as inactive or inconclusive.

SMILES	NTMT1 inh	HTT-AS promoter	HTT promoter inh	others
O=S(=O)(NCc1ccccc1F)c1ccc(O)c2ncccc12	2%	/	/
Cc1cc(C)nc(NC(=S)N2CCN(Cc3c(F)cccc3Cl)CC2)c1	-19%[57.5 µM]	/	/	Sfp qHTS opt=8.3µM*;HM489 growth=-23%;Sfp PPTase gel=-42%;Sfp SAR2=?;HSD17B4 inh=-12%;ALDH1A1 inh=11µM*
Cc1cc(C)nc(NC(=S)N2CCN(c3ccsc3)CC2)c1	/	/	/	Sfp qHTS opt=5.9µM*;HM489 growth=?;Sfp PPTase gel=-77%;Sfp SAR2=8.1µM*;HSD17B4 inh=?;ALDH1A1 inh=22µM*
Brc1ccc(-c2nc3ccccn3c2Nc2ccc3c(c2)OCCO3)o1	?	?	-20%
Cc1cc(C)nc(NC(=S)N2CCN(c3cc(Cl)c(Cl)cc3Cl)CC2)c1	?	/	/	Sfp qHTS opt=4.7µM*;HM489 growth=?;Sfp PPTase gel=5µM*;Sfp SAR2=3.2µM*;HSD17B4 inh=-22%;ALDH1A1 inh=22µM*
C[C@@H]1COC(Nc2ccc3ncnc(Nc4ccc(OCc5nccs5)c(Cl)c4)c3c2)=N1	?	-32%	?
Cc1ccccc1Nc1nn2c(=O)c3ccc(C(=O)NCc4cccs4)cc3nc2s1	-1%	-21%	-32%
CCOCc1cc(CN2CCN(c3cccc(Cl)c3)CC2)c(O)c2ncccc12	14%	-37%	?
COc1c(C(C)C)c(O)c(O)c2c1C(OC)[C@H]1OC(=O)[C@@]23CCCC(C)(C)[C@H]13 (stereo not given in full)	12%[29.8 µM]	/	/	NNMT counter=-10%[38.3 µM]
Cc1cc(C)nc(NC(=S)N2CCN(c3cc(F)cc(F)c3)CC2)c1	/	/	/	Sfp qHTS opt=6.6µM*;HM489 growth=37µM*;Sfp PPTase gel=10µM*;Sfp SAR2=1.3µM*
N#Cc1cccc(-c2c[nH]c3ncnc(N4CCOCC4)c23)c1	16µM*	/	/	NNMT counter=?
COc1cc2c(Nc3cc(F)c(Cl)c(Cl)c3)ncnc2cc1OCC1CCCN(C)CCC1	35µM*	/	/	NNMT counter=?
Cc1nc2ccc(CN(C)c3ccc(C(=O)NC(CCC(=O)O)C(=O)O)s3)cc2c(=O)[nH]1 (stereo not given)	4%[57.5 µM]	/	/
COc1cc(N2CCC(N3CCN(C)CC3)CC2)ccc1Nc1ncc(Cl)c(-c2c[nH]c3ccccc23)n1	20µM*	/	/	NNMT counter=?
Cc1ccc(Cl)cc1N1CCN(C(=O)C2CCN(Cc3nc(-c4ccc(Cl)cc4)oc3C)CC2)CC1	1%	-32%	-18%
CCOC(=O)C1CCN(S(=O)(=O)c2cc(-c3cc(C)no3)ccc2C)CC1	-1%	-21%	-28%
Cc1ccc(/C=C/c2nc3ccccc3n2S(=O)(=O)c2ccc(Br)cc2)cc1	?	?	2%
